Screening data: PubChem BioAssay, National Center for Advancing Translational Sciences (NCATS)
KB-3-1 cytotox = KB-3-1 parental cell cytotoxicity; KB-3-1 viability, CellTiter-Glo ATP luminescence, 72 h; Potency, µM (top dose mostly 46.1 µM), usual class: cytotoxic; 400,000 compounds, 1.4% hits; further: nearly all actives have a fitted effect of over 60% in size
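Screening of KB-3-1 cells (DMEM, 10% FBS, phenol-red free) ran from lowest to highest compound concentration; after 72 h at 37 °C viability was read luminescently and curves fitted.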
KB-V1 cytotox = KB-V1 MDR subline cytotoxicity. Potency, µM (highest dose often 46.1 µM), most hits filed as cytotoxic. KB-V1 MDR cells viability, CellTiter-Glo, 72 h. AID 1347076. 400,000 compounds, 3.4% hits; further: nearly all actives have a fitted effect of over 60% in size
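Following 72 h at 37 degrees C with compound, KB-V1 cell viability was read by CellTiter-Glo luminescence, medium being phenol-red-free DMEM plus 10% FBS; concentration-response parameters came from normalized, curve-fitted qHTS data.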
HT1080NT lethal = kills 2HG-producing HT-1080-NT fibrosarcoma cells | HT-1080-NT fibrosarcoma viability, CellTiter-Glo ATP luminescence, 48 h | Potency, µM (series often up to 46.1 µM), for inactives: at the highest dose activity, negative = less viability, actives largely listed as cytotoxic | 360,000 compounds, 1.6% hits;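 further: NT is the 2HG producing partner of a matched IDH1 knockdown line; 0% = DMSO-treated cells and -100% = media-only wells without cells; nearly all actives have a fitted effect of over 55% in size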
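A 48-hour cytotoxicity screen used HT-1080-NT cells plated 2 hours before compound delivery. ATP-based CellTiter-Glo luminescence measured viability, normalized to DMSO and no-cell controls.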
HT1080 IDH1KD tx = toxicity to HT-1080 IDH1 knockdown cells (counter line). Potency, µM (titrated, usually from 46.1 µM), inactives show at the highest dose activity, negative = toxicity, hits mostly cytotoxic. HT-1080 IDH1 knockdown viability, ATP luminescence, 48 h. AID 686971. 360,000 compounds, 2% hits;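 further: 0% = DMSO wells and -100% = cell-free medium wells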
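Cytotoxicity counter-line: IDH1KD HT-1080, 48 h, CellTiter-Glo. Curves classed by r2, magnitude and activity.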
* hit, by the source's call; i = inactive; ? = inconclusive; . = not tested or not shown; ! = a repeat was not active. Compounds with a hit are over-represented: about 5.7% of the library has one in this group of screens. The call rests on the fitted dose curve; in most records, active means well fitted curve in the direction sought with a large enough effect; inconclusive means small, poorly fitted or top-dose-only effect, or another doubt; inactive means no such curve, though single readings can be large; an effect the other way counts as inactive or inconclusive. Unless noted, on the % scale 0 is the no-effect control and ±100 the full control effect; potency means the concentration at half of the fitted maximal effect.

SMILES	KB-3-1 cytotox	KB-V1 cytotox	HT1080NT lethal	HT1080 IDH1KD tx
COc1ccc(S(=O)(=O)Nc2cc3c(cc2NCc2ccccc2)n(C)c(=O)n3C)cc1OC	i	i	.	.
O=C1CN(c2nc(-c3cccs3)nc3sc4c(c23)CCCC4)CCN1	i	?	?	13µM*
CCN1C=C(Cc2ccccc2C)C2=C(C1)C(c1ccccc1C)C(C#N)=C(N)O2 (stereo unspecified)	?	21µM*	?	?
CCC(C)NC(=O)c1ccccc1NC(=O)C1CCN(S(=O)(=O)Cc2ccccc2)CC1 (stereo unspecified)	i	i	.	.
CC1CCC(C(C)C)C(OC(=O)Cn2c(-c3ccc(Br)cc3)[n+](C)c3ccccc32)C1 (stereo unspecified)	18µM*!	?	10µM*	16µM*
COc1ccc(-c2nc3c(C#N)c[nH]n3c2NC2CCCCC2)cc1	i	i	.	.
O=c1c2cc(Br)ccc2nc(-c2cccc(C(F)(F)F)c2)n1O	2.9µM*	2.3µM*	?	?
Cc1cccc(N2CCN(C(=O)c3ccncc3)CC2C)c1 (stereo unspecified)	?	i	0%	-8%
COc1ccccc1C(NC(=O)C1CCN(CCOc2ccc(Cl)cc2)CC1)c1ccccn1 (stereo unspecified)	i	i	?	?
O=C(NCc1ccc(F)cc1)c1cnc(N2CCCCC2)c2ccccc12	i	i	.	.
CCc1ccc(NC(=O)C(=O)NCCN2CCN(Cc3ccc([N+](=O)[O-])cc3)CC2)cc1	i	i	-2%	1%
COc1ccc(OCCN2CCN(S(=O)(=O)c3ccccc3C(F)(F)F)CC2)cc1	?	2.3µM*	-10%	-11%
O=C(NC(c1ccc(F)cc1)c1ccc2ccccc2n1)C1CCN(Cc2ccc3ccccc3n2)CC1 (stereo unspecified)	?	i	?	23µM*
Cc1ccc(S(=O)(=O)c2cc3cc(C(=O)Nc4ccc(C)cc4C)ccc3oc2=O)cc1	i	i	.	.
O=[N+]([O-])c1ccc(N/N=C/c2cccnc2)cc1	i	i	-26%	7.3µM*
CCN(C(=O)Cn1c(=O)n(Cc2ccccc2)c(=O)c2c1c1cc(OC)ccc1n2C)c1ccccc1	i	i	.	.
Cc1ccc(NC(=O)Cc2ccccc2)cc1S(=O)(=O)N1CCOCC1	i	23µM*	7%	5%
CCN1CCN(C(=O)c2cc(-c3ccc(Cl)s3)nc3ccccc23)CC1	i	i	?	?
COc1ccc(-c2cn(Cc3ccc(C(=O)c4ccccc4)cc3)nn2)cc1	4.1µM*!	2.6µM*!	?	?
CCc1ccc(CN(C)C(=O)CCc2nc3ccccc3n(-c3ccc(OC)cc3)c2=O)cc1	i	12µM*	-13%	15µM*
COC(=O)c1nc2n(n1)C(c1cc(OC)ccc1OC)C(C(=O)Nc1ccc(C)cc1C)=C(C)N2 (stereo unspecified)	i	i	.	.
O=C(Nc1ccc2c(c1)CCC2)c1cc(S(=O)(=O)Nc2ccc(F)cc2)c(Cl)cc1Cl	?	18µM*	?	?
O=C(Nc1cccc(OC(F)(F)F)c1)C1Cc2c(-c3ccc4c(c3)OCO4)ccnc2O1 (stereo unspecified)	i	i	?	23µM*
Cc1nn(-c2ccccc2)c2c1cc1c(=O)[nH]c(=O)nc-1n2-c1cccc(C(F)(F)F)c1	i	?	.	.
CC(C)(C)NC(=O)C(c1cccs1)N(C(=O)c1csnn1)c1cccc(F)c1 (stereo unspecified)	i	i	-14%	1%
SMILES	KB-3-1 cytotox	KB-V1 cytotox	HT1080NT lethal	HT1080 IDH1KD tx
Cc1ccc2oc(=O)c3cnn(CC(=O)N4CCN(c5cc(Cl)ccc5C)CC4)c3c2c1	i	i	.	.
O=C(Nc1ccc(F)cc1)c1cccc(N2C(=O)C3C4CCC(C4)C3C2=O)c1 (stereo unspecified)	?	10µM*	3%	-1%
CCOc1ccc(NC(=O)[C@@H]2CCCN2C(=O)c2cccs2)cc1S(=O)(=O)N1CCOCC1	i	i	7%	3%
Cc1c(C(=O)NCCCN2CCOCC2)sc2nc(-c3ccc(F)cc3)cn12	i	i	?	4%
Cc1cc(SCC(=O)c2cccs2)n2nc(C)c(-c3ccccc3)c2n1	i	21µM*	-7%	?
O=C(Nc1ccc(Cl)c(Cl)c1)Nc1ccc(Br)cc1F	?	?	?	16µM*
COc1ccc(S(=O)(=O)Nc2ccc(Cl)cn2)c(C)c1C	i	23µM*	1%	5%
COc1ccc(NC(=O)Cc2ccsc2)cc1S(=O)(=O)N1CCCCC1	i	21µM*	8%	6%
CCOc1ccc(OCC)c(NC(=O)CSc2nc3c(c(=O)n(C)c(=O)n3C)n2CC)c1	i	?	4%	-9%
COc1ccc(C(=O)/C=C2/c3ccccc3CC(C)(C)N2C)cc1	i	i	6.3µM*	6.3µM*
O=C(NC(c1ccc(Cl)cc1)c1ccsc1)C1CCN(CCOc2ccc(Cl)cc2)CC1 (stereo unspecified)	i	i	?	?
Cc1ccc(/C(N)=N/OC(=O)N2CCOCC2)cc1	i	?	?	18µM*
CC(=O)N1c2ccccc2N(Cc2ccc(C)cc2C)C(=O)C1(C)C	4.1µM*	?	?	16µM*
Clc1ccc(/C=C/c2ccc3ccccc3n2)cc1Cl	?	i	.	.
Cc1ccc2nc(/C(C#N)=C\c3ccc(N4CCOCC4)o3)[nH]c2c1	i	?	-2%	0%
CN(C)c1nc(N)nc(CSc2nnnn2-c2ccc(Cl)cc2)n1	i	i	?	23µM*
CC1=C(C(=O)OCc2ccccc2)N2C(=O)[C@@H](NC(=O)OCc3ccccc3)[C@H]2SC1	i	?	.	.
Cc1cc(Cl)cc(C)c1OCCCCn1ccnc1	i	?	-27%	?
O=C(Nc1cc(C(=O)N2CCCC2)ccc1N1CCCC1)c1ccccc1F	i	3.7µM*	16%	-12%
CN(C)S(=O)(=O)c1cccc(NC(=S)N/N=C/C(c2ccccc2)c2ccccc2)c1	i	21µM*	-3%	14%
CC(C)C[C@@H](CO)N(Cc1ccccc1)S(=O)(=O)N(Cc1ccccc1)[C@@H](CO)CC(C)C	23µM*!	?	?	?
O=C(c1ccc(Cl)cc1)C1CCN(C(=O)NC2CCCCC2)CC1	i	2.3µM*	-5%	?
O=C(Nc1ccc2ccccc2c1)Nc1nnc(-c2ccc(Cl)cc2)s1	i	i	.	.
CC(C)(C)n1nnnc1C(c1cccs1)N(Cc1ccc(Cl)cc1)CC1CCCO1 (stereo unspecified)	23µM*	i	-26%	?
O=c1oc2ccccc2cc1-c1cn2cc(Cc3ccc(Br)cc3)sc2n1	?	i	.	.
Cc1nc2ccc(S(=O)(=O)NC(C(=O)N3CCN(c4cccc(Cl)c4)CC3)C(C)C)cc2s1 (stereo unspecified)	i	i	.	.
